# Assay outcomes from PubChem BioAssay.
# An excerpt weighted towards active compounds, which were near 7.4% of everything screened.
# Rab9 prom act – qHTS Assay for Rab9 Promoter Activators | Huh7 Rab9 promoter-luciferase reporter, luminescence, 24 h | Potency, µM (titrated, usually from 9.22 µM), without a hit: at the top dose activation, negative = inhibition, actives largely listed as activators | hit rate 2.8% among 320,000; further: % of control where 0% means no effect; nearly all actives have a fitted effect of over 60% in size
#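 Quantitative HTS format; Huh7 Rab9-luciferase reporter cells (1500/well) receive compound 2 h post-plating, incubate 24 h at 37 °C, then get luciferase reagent for 10 min before luminescence reading.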
# FLuc modulator – qHTS profiling assay for firefly luciferase inhibitor/activator using purifed enzyme and Km concentrations of substrates (counterscreen for miR-21 project); Luciferin 4-monooxygenase (Photinus pyralis), P08659; purified FLuc, Km substrates, luminescence inhibition; Potency, µM (highest dose often 57.5 µM), for the others: top-dose activity change, negative = inhibition, hits mostly inhibitors; hit rate 6.9% among 360,000; AID 588342, 2011;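 further: plate controls were vehicle for no effect and reference inhibitor for full effect; nearly all actives have a fitted effect of over 55% in size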
# Target sequence (P08659 whole entry, looked up): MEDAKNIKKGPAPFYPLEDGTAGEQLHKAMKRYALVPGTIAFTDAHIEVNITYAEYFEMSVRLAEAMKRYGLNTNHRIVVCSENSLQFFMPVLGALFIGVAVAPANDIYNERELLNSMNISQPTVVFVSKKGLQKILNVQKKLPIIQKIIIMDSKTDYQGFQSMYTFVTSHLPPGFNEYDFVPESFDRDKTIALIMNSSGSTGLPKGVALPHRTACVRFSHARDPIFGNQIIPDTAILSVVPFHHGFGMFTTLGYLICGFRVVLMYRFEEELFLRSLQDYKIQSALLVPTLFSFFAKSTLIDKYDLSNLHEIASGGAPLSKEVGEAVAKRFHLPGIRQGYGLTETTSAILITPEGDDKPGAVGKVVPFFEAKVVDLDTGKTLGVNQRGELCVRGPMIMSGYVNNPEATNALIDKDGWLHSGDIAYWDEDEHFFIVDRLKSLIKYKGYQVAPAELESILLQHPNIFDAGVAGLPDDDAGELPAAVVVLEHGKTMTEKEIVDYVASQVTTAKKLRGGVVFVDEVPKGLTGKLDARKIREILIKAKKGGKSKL
#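 Biochemical qHTS of compounds, final roughly 60 µM downward over six points, against 10 nM purified firefly luciferase using Km concentrations of substrates (10 uM D-luciferin, 10 uM ATP) in Tris acetate pH 7.5 buffer; luminescence output.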
# SMN2 splice up – qHTS Assay for Enhancers of SMN2 Splice Variant Expression; hit rate 2.8% among 210,000; Potency, µM (top dose mostly 46.1 µM), without a hit: at the top dose activity change, positive = activation, usual class: activators; HEK293 SMN2-luciferase splicing reporter, luminescence, 30-36 h; further: % of control where 0% means no effect; nearly all actives have a fitted effect of over 55% in size
#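 HEK293 cells carry an SMN2 […]–luciferase reporter in which exon 7 inclusion puts luciferase in frame. Cells were plated 10-12 h before compound addition, then incubated 30-36 h at 37C. ONE-Glo luminescence was read; sodium butyrate at 4.5 mM final served as control.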
# NPC1 prom act – qHTS Assay for NPC1 Promoter Activators | hit rate 2.4% among 320,000 | Potency, µM (titrated, usually from 9.22 µM), without a hit: at the top dose activation, hits mostly activators | Huh7 NPC1 promoter luciferase reporter, 24 h; further: % of control where 0% means no effect; nearly all actives have a fitted effect of over 60% in size
#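 Stable NPC1-promoter luciferase Huh7 line; cpd (DMSO) 24 h, 37 °C, 5% CO2; Amplite luciferase reagent 10 min RT; luminescence readout. qHTS format.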
# ELG1 genotox – qHTS screen for small molecules that induce genotoxicity in human embryonic kidney (HEK293T) cells expressing luciferase-tagged ELG1. AID 504466, 2011. Potency, µM (series often up to 46 µM), for inactives: at the highest dose activity change, positive = activation, hits mostly activators. HEK293T ELG1-luciferase reporter, luminescence, 16 h. hit rate 1.3% among 330,000; further: % of control where 0% means no effect; nearly all actives have a fitted effect of over 60% in size
#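 Cells (2,000/well) expressing the ELG1-luciferase fusion are dosed by pin tool and kept 16 hr at 37 °C, 5% CO2. Signal comes from ONE-Glo luciferase reagent after 30 min at room temperature.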
# KinaseGlo FLuc – Counterscreen for Luciferase (Kinase-Glo TM) Inhibition; hit rate 0.28% among 200,000; Kinase-Glo luciferase, ATP luminescence, 8 min; Luciferin 4-monooxygenase (Photuris pensylvanica), Q27757; Potency, µM (titrated, usually from 38.3 µM), inactives show at the top dose activity change, negative = inhibition, actives largely listed as inhibitors; further: on the % scale 0 is the no-effect control and ±100 the full control effect; nearly all actives have a fitted effect of over 60% in size
#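 Luminescence was the read-out, taken after 8-minute incubation at ambient temperature. Luciferase turned over luciferin with 10 uM ATP in imidazole pH 7.2 buffer containing KCl, MgCl2, Tween 20 and BSA.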
# * = called active by the depositor; ? = inconclusive; . = not tested or not shown; [ ] = remark or other dose. The call rests on the fitted dose curve; in most records, active means well fitted curve in the direction sought with a large enough effect; inconclusive means small, poorly fitted or top-dose-only effect, or another doubt; inactive means no such curve, though single readings can be large; an effect the other way counts as inactive or inconclusive. Potency means the concentration at half of the fitted maximal effect.
SMILES,Rab9 prom act,FLuc modulator,SMN2 splice up,NPC1 prom act,ELG1 genotox,KinaseGlo FLuc
COc1ccccc1NC(=O)c1ncn(-c2ccccc2)n1,.,?,11µM*,.,.,.
NC[C@H]1O[C@H](n2cnc3c(N)ncnc32)C[C@@H]1O,.,.,-7%[9.22 µM],.,.,4%[7.66 µM]
O=C(NC1CCCCCCC1)NC1CCCCC1,4µM*,17µM*,?,3.5µM*,?,0%
CCCCN(C)C(=O)CN1C(=O)c2cccnc2Oc2ccc(Cl)cc21,.,-2%,.,.,.,.
O=C(N/N=C/c1ccccn1)c1cc(-c2cccc3ccccc23)n[nH]1,3%,?,23%,7%,-4%,1%
CCC(=O)[C@@H](c1ccccc1)c1ccccn1,.,.,-9%[9.22 µM],.,.,-3%[7.66 µM]
O=C(NCC1CCCO1)c1coc2nc3ccccc3nc12 (stereo not given),9%,11µM*,5%,3%,-1%,-3%
O=C(O)c1nnsc1COCc1ccccc1,.,.,1%[9.22 µM],.,.,-1%[7.66 µM]
CC1CCC(NC(=O)Cn2cc3c(n2)CCCC3)CC1 (stereo not given),?,?,26%,?,7.3µM*,-5%
NNc1ccc(Cc2ccc(Cl)cc2Cl)nn1,5%,-1%,-74%,-1%,19%,-1%
COc1cc(/C=N/Nc2ccc(Cl)c(C(=O)O)c2)ccc1OC(=O)c1ccc(F)cc1,?,?,.,2.8µM*,?,.
Cn1c(=O)c2c(SCC(=O)N3CCc4ccccc43)nc(-c3cccc(F)c3)nc2n(C)c1=O,.,0%,.,.,.,.
Cc1cccc2sc(N(Cc3cccnc3)C(=O)C3CCCCC3)nc12,.,1%,.,.,.,.
CCC1=C2CC[C@H]3C(=O)N(CC(=O)OC)C(=O)[C@H]3[C@H]2[C@@]2(C)C(=O)N(CC3CC3)C(=O)N2C1=O,.,.,6%,.,.,-9%
CCCOc1ccccc1/C=C1\SC(N2CCCCC2)=NC1=O,23%,12µM*,.,?,-10%,.
COc1ccc(-c2nc(SCC(=O)NCc3nc4ccccc4n3C)n3[nH]c(=O)cc3n2)cc1,.,4%,.,.,.,.
CC(C)(C)c1csc(NC(=O)c2ccc(Br)o2)n1,?,27µM*,.,?,-6%,.
O=C(CCS(=O)(=O)c1ccccc1)NCCS(=O)(=O)c1ccccc1,6%,-1%,8%,6%,-6%,0%
Cc1cccc(NC(=O)/C(C#N)=C/c2ccc(C)o2)c1,.,9.5µM*,13µM*,.,.,.
CCC(=O)C1CCCN(C(=O)CCc2nnc(C3(c4ccc(Cl)cc4)CCC3)o2)C1 (stereo not given),?,13µM*,.,?,?,.
Cc1ccccc1CNC(=O)C1CCCN(c2nnc(-n3c(C)ccc3C)s2)C1 (stereo not given),.,-10%,-4%,.,.,.
COc1ccccc1-c1cc(C(=O)Nc2ccc(F)cc2F)no1,?,2%,-1%,?,10%,-5%
COc1ccc(-c2cc(C(=O)Nc3c(C)n(C)n(-c4ccccc4)c3=O)c3ccccc3n2)cc1OC,1%,21µM*,.,-1%,-6%,.
O=C(Nc1ccc(Cl)cc1)Nc1cccc2nsnc12,?,4.8µM*,.,?,?,.
Cc1cc(/C=C2/NC(=O)N(Cc3ccccc3F)C2=O)c(C)n1C(C)C,-2%,?,0%,-2%,-3%,-3%
O=C(NN=C(Cc1ccccc1)Cc1ccccc1)c1ccccc1O,-18%,12µM*,1%,-6%,1%,1%
